Experimental data taken from the supplement of paper PMC10849652.
About 8,800 targets were measured; listed, in parts, are those with a hit and a random draw of the rest. About 0.5% of all pairs of compound and target were hits. Unmarked numbers belong to inactive results.

Key:
Assay in all cases: log2 fold change, soluble protein after heating vs DMSO (PISA); higher = thermal stabilisation; K562 lysate, 10 uM; active = over 0.2 and 3.5 SD of the protein, either way, in both replicates (recomputed)
nilotinib = compound: Cc1cn(-c2cc(NC(=O)c3ccc(C)c(Nc4nccc(-c5cccnc5)n4)c3)cc(C(F)(F)F)c2)cn1 [nilotinib]
In short: (§1)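 Values give the log-two fold change in thermal stability against solvent controls, from duplicates. Crude K562 extract at 1 mg/mL protein, made by dounce homogenisation in PBS pH 7.4 with 1 mM MgCl2, was treated with 10 μM compound for 30 min. After 3 min heating across 48°C-58°C, aliquots were pooled, adjusted to 0.5% NP-40 at 4°C and centrifuged at 21,000xg for 90 min. The supernatant was measured by TMTpro 16plex LC-MS/MS with channel sums equalised.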

[1] = compound: Cc1nc(Nc2n[nH]c3c2CN(C(=O)N[C@H](CN(C)C)c2ccccc2)C3(C)C)c2sccc2n1
In short: as §1

dasatinib = compound: Cc1nc(Nc2ncc(C(=O)Nc3c(C)cccc3Cl)s2)cc(N2CCN(CCO)CC2)n1 [dasatinib]
In short: as §1

[2] = compound: Cc1ncc(-c2ccnc(Nc3ccc(S(C)(=O)=O)cc3)n2)n1C(C)C
In short: as §1

[3] = compound: Cn1cc(-c2ccc3c(c2)CCN3C(=O)Cc2cccc(C(F)(F)F)c2)c2c(N)ncnc21
In short: as §1

quisinostat = compound: Cn1cc(CNCC2CCN(c3ncc(C(=O)NO)cn3)CC2)c2ccccc21 [quisinostat]
In short: as §1

tipifarnib = compound: Cn1cncc1[C@@](N)(c1ccc(Cl)cc1)c1ccc2c(c1)c(-c1cccc(Cl)c1)cc(=O)n2C [tipifarnib]
In short: as §1

[4] = compound: NC(=O)Nc1cc(-c2cccc(F)c2)sc1C(=O)N[C@H]1CCCNC1
In short: as §1

[5] = compound: NC(=O)c1cnc(N[C@@H]2CCCC[C@@H]2N)nc1Nc1cccc(-n2nccn2)c1
In short: as §1

[6] = compound: NC1(c2ccc(-c3nc4ccn5c(=O)[nH]nc5c4cc3-c3ccccc3)cc2)CCC1
In short: as §1

Chain of UniProt Q9NWR8 (Q9NWR8 whole entry, looked up): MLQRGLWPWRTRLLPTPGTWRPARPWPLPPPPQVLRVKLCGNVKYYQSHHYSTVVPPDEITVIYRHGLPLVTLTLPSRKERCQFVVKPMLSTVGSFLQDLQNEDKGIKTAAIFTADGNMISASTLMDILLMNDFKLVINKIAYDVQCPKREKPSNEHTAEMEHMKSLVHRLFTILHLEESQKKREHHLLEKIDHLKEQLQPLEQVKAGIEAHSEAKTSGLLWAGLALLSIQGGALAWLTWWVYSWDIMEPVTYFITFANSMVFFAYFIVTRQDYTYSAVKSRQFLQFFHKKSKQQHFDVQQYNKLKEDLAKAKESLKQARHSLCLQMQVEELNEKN
Chain of UniProt P14174 (P14174 whole entry, looked up): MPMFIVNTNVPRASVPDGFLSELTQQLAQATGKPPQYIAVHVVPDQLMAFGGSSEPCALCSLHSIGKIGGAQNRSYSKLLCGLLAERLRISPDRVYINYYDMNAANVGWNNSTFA
Chain of UniProt Q08380 (Q08380 whole entry, looked up): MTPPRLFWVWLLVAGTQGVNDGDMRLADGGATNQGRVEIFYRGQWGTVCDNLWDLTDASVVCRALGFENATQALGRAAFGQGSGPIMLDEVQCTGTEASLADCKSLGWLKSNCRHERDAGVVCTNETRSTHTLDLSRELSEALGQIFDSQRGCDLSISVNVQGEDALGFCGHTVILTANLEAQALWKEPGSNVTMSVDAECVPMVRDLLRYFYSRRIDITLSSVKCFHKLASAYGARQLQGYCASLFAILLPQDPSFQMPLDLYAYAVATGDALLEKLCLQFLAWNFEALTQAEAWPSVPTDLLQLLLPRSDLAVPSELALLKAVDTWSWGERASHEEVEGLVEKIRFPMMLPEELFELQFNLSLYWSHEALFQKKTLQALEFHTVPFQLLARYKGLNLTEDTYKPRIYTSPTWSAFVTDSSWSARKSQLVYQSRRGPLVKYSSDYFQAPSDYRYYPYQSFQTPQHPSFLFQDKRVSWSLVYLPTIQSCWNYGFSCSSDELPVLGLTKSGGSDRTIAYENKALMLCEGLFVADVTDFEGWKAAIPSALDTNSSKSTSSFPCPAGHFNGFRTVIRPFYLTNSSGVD
Chain of UniProt Q9UI95 (Q9UI95 whole entry, looked up): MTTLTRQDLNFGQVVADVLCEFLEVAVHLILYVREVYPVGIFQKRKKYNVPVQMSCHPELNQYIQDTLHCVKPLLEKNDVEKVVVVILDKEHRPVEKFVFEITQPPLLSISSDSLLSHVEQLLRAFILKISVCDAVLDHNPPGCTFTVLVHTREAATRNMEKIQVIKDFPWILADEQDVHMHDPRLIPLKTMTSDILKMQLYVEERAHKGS
Chain of UniProt P28838 (P28838 whole entry, looked up): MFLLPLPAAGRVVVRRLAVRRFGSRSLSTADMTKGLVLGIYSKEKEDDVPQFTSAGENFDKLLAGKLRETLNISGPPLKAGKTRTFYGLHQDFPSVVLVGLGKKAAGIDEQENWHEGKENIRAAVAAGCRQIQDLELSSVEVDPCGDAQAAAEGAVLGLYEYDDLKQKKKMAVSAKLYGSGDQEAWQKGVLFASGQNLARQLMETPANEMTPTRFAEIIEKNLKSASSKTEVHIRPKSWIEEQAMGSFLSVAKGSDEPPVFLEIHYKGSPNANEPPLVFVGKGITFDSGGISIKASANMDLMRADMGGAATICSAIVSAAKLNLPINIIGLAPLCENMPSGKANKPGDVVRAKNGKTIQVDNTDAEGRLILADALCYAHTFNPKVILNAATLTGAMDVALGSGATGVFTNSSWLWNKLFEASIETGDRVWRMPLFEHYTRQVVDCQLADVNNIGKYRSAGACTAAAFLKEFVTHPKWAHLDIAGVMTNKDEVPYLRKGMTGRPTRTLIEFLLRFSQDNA
Chain of UniProt Q92615 (Q92615 whole entry, looked up): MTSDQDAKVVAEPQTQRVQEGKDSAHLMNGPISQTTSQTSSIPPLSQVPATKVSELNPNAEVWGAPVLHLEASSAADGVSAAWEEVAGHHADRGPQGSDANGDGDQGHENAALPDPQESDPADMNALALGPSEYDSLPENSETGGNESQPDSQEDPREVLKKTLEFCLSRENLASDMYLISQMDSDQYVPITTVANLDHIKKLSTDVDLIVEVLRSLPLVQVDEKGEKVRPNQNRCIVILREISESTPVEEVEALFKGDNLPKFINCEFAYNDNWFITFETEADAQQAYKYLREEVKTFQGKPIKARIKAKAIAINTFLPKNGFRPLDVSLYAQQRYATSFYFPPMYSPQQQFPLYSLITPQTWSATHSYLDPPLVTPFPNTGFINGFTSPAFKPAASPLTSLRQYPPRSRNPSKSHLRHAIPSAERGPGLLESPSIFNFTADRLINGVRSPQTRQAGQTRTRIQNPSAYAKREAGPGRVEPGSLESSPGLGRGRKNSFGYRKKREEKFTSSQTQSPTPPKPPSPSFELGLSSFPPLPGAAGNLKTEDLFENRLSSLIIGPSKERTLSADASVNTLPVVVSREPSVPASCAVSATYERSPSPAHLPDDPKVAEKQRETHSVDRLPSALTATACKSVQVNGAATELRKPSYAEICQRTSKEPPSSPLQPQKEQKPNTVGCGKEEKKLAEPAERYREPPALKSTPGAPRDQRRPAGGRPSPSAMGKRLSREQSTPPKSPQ
Chain of UniProt Q9NZB8 (Q9NZB8 whole entry, looked up): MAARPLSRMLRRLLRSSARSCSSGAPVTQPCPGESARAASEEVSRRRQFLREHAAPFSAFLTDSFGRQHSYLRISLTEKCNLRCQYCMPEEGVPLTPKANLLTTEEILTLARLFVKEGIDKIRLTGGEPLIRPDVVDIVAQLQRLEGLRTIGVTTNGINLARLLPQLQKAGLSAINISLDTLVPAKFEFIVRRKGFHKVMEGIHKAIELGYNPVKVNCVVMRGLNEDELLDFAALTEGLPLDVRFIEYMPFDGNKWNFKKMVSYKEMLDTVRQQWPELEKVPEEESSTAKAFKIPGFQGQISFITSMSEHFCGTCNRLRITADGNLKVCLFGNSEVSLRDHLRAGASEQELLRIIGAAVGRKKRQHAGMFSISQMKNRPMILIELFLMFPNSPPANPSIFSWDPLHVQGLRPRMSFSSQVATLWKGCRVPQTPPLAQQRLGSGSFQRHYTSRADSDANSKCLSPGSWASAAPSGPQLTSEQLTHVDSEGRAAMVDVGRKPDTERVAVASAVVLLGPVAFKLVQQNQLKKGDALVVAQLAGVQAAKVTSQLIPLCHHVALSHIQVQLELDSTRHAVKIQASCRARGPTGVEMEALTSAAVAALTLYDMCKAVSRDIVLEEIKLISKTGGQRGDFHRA
Chain of UniProt P49916 (P49916 whole entry, looked up): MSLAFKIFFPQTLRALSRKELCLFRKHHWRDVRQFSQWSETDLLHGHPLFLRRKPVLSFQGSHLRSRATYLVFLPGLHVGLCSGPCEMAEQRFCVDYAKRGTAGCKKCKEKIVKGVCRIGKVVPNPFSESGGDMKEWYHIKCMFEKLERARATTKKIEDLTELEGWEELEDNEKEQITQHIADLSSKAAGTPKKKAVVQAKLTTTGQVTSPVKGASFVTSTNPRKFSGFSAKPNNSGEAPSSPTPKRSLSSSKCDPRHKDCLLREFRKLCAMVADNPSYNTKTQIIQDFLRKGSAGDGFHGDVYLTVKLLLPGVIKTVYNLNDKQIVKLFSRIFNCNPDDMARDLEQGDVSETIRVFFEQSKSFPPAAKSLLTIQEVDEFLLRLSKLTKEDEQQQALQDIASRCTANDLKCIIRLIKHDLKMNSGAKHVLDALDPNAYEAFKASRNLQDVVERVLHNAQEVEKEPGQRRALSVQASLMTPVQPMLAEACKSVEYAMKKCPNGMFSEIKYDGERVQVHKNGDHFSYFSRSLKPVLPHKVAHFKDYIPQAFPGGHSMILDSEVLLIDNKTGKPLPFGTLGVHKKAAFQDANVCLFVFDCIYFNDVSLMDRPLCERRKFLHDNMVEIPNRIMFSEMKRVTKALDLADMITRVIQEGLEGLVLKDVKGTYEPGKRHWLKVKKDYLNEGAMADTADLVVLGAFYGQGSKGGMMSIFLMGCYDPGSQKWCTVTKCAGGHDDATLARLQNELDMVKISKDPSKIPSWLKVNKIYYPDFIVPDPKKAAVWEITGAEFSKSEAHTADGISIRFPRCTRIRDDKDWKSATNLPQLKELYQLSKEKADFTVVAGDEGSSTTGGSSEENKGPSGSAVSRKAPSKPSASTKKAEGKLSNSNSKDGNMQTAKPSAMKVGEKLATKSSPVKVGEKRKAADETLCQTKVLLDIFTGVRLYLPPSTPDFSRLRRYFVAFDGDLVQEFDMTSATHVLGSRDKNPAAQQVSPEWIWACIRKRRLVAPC
Chain of UniProt O14733 (O14733 whole entry, looked up): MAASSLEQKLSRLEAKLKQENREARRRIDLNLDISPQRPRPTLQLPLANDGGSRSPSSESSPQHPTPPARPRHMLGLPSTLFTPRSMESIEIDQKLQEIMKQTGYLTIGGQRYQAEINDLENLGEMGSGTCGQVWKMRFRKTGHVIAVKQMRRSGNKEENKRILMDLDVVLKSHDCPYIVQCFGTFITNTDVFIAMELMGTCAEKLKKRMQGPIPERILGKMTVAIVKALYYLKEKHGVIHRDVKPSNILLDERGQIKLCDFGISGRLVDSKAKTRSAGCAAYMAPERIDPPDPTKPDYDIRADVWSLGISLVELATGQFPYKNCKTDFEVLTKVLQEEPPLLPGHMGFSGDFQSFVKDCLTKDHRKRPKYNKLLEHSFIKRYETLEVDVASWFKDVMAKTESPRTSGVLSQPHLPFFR
Chain of UniProt Q13601 (Q13601 whole entry, looked up): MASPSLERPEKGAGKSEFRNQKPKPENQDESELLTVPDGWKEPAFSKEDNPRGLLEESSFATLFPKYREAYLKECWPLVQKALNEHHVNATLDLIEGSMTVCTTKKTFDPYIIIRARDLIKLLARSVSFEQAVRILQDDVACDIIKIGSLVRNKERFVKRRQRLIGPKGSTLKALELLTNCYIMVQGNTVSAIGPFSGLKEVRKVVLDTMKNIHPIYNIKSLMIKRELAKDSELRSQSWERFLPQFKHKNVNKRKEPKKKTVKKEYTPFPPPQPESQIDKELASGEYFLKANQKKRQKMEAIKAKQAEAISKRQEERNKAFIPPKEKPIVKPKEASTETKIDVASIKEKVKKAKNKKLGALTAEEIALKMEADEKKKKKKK

| Target | log2 fold change (nilotinib) | log2 fold change [1] | log2 fold change (dasatinib) | log2 fold change [2] | log2 fold change [3] | log2 fold change (quisinostat) | log2 fold change (tipifarnib) | log2 fold change [4] | log2 fold change [5] | log2 fold change [6] |
| --- | --- | --- | --- | --- | --- | --- | --- | --- | --- | --- |
| MIF (UniProt P14174) | 0.036 | -0.042 | 0.001 | -0.007 | -0.009 | 0.058 | 0.061 | 0.035 | 0 | 0.033 |
| KLC2 (UniProt Q9H0B6) | 0.016 | 0.013 | -0.062 | 0.067 | 0.041 | -0.017 | 0.063 | 0.012 | 0.013 | -0.036 |
| KLHL36 (UniProt Q8N4N3) | 0.012 | -0.104 | -0.021 | 0.027 | 0.049 | 0.043 | 0.067 | 0.007 | -0.023 | -0.014 |
| KIF3C (UniProt O14782) | -0.038 | -0.117 | 0.026 | 0.191 | 0.062 | -0.204 | -0.187 | 0.043 | -0.194 | 0.145 |
| MAD2L2 (UniProt Q9UI95) | 0.031 | -0.029 | -0.064 | 0.006 | -0.035 | -0.231 | -0.015 | 0.064 | 0.117 | -0.065 |
| MRPL30 isoform 2 (UniProt Q8TCC3) | -0.048 | -0.066 | -0.038 | 0.047 | 0.03 | -0.13 | 0.052 | -0.007 | 0 | 0.039 |
| MCUB (UniProt Q9NWR8) | -0.142 | 0.119 | 0.075 | -0.12 | 0.122 | -0.262 | -0.112 | 0.143 | -0.008 | -0.014 |
| KLC1 isoform 6 (UniProt Q07866) | 0.009 | -0.017 | -0.021 | -0.009 | 0.009 | -0.014 | -0.005 | -0.014 | 0.002 | 0.017 |
| MOCS1 isoform 8 (UniProt Q9NZB8) | 0.188 | -0.03 | 0.074 | 0.227 | -0.013 | -0.082 | -0.231 | 0.093 | 0.021 | -0.033 |
| MRPL28 (UniProt Q13084) | 0.03 | -0.111 | -0.013 | -0.037 | 0.051 | -0.031 | 0.149 | 0.057 | 0.015 | -0.058 |
| METTL7A (UniProt Q9H8H3) | 0.168 | 0.014 | 0.198 | -0.01 | 0.096 | -0.112 | 0.03 | -0.026 | -0.055 | -0.068 |
| MBLAC2 (UniProt Q68D91) | 0.028 | -0.076 | -0.003 | -0.126 | 0.059 | 0.026 | 0.08 | 0 | -0.005 | 0.005 |
| KNL1 (UniProt Q8NG31) | 0.011 | -0.004 | -0.014 | 0.02 | 0.012 | -0.048 | -0.06 | 0.023 | 0.024 | -0.001 |
| LAP3 (UniProt P28838) | 0.045 | -0.006 | -0.047 | 0.016 | -0.123 | -0.192 | -0.008 | 0.049 | 0.009 | -0.137 |
| LIG4 (UniProt P49917) | 0.02 | -0.072 | 0.018 | -0.008 | -0.026 | -0.085 | 0.038 | 0.066 | -0.045 | -0.005 |
| MED14 (UniProt O60244) | 0.027 | -0.013 | -0.012 | -0.015 | 0.011 | -0.021 | -0.013 | 0.011 | 0.015 | 0.047 |
| MCCC1 (UniProt Q96RQ3) | -0.025 | 0.002 | -0.103 | 0.027 | 0.008 | -0.049 | 0.031 | 0.035 | 0.008 | -0.045 |
| MAP2K7 isoform 4 (UniProt O14733) | 0.017 | -0.101 | -0.093 | 0 | 0.22 | 0.001 | -0.024 | 0.033 | 0.001 | 0.002 |
| LARP4B (UniProt Q92615) | -0.05 | 0.03 | -0.053 | -0.02 | 0.012 | -0.026 | 0 | 0.026 | -0.001 | 0.008 |
| KRR1 (UniProt Q13601) | -0.057 | 0.058 | -0.014 | 0.006 | 0.012 | -0.336 (active) | -0.039 | 0.018 | 0.022 | -0.08 |
| KLC4 isoform 3 (UniProt Q9NSK0) | -0.023 | 0.047 | -0.013 | 0.089 | 0.048 | -0.018 | -0.015 | 0.01 | 0.021 | -0.003 |
| LGALS3BP (UniProt Q08380) | -0.056 | 0.06 | 0.339 | -0.043 | -0.128 | -0.007 | -0.123 | 0.111 | 0.125 | 0.137 |
| MRPL19 (UniProt P49406) | 0.001 | -0.015 | -0.039 | -0.004 | 0.005 | -0.055 | 0.033 | 0.024 | -0.018 | -0.044 |
| KIF11 (UniProt P52732) | -0.016 | 0.003 | -0.021 | -0.018 | 0.034 | -0.022 | -0.007 | 0.006 | 0 | 0 |
| MED13L (UniProt Q71F56) | 0.06 | -0.056 | 0.017 | 0.032 | 0.045 | -0.055 | -0.012 | 0.069 | 0.014 | 0.015 |
| LRRC40 (UniProt Q9H9A6) | -0.008 | -0.01 | -0.012 | -0.035 | 0.017 | 0.032 | -0.032 | 0.004 | 0.004 | 0.029 |
| MAP2K3 isoform 3 (UniProt P46734) | -0.001 | -0.004 | -0.021 | 0.021 | 0.059 | -0.055 | -0.093 | 0.034 | -0.03 | 0.131 |
| MAP11 (UniProt Q8WVR3) | -0.088 | 0.002 | 0.002 | 0.021 | -0.058 | -0.026 | -0.063 | 0.037 | -0.014 | -0.007 |
| LIG3 (UniProt P49916) | 0.012 | 0.002 | -0.011 | -0.019 | 0.046 | -0.024 | -0.004 | 0.059 | 0.008 | 0.011 |
